# Shown are actives, neighbours in structure and some others; about 9% of the full set was active somewhere.
# IMPase cell inh = IMPase inhibition in cells. P97697. CHO-M1 cells, IP1 accumulation, HTRF TR-FRET ratio. inhibition (IP1 accumulation), % at 46.1 µM. 120,000 tested, under 10 active; active means well fitted curve in the direction sought with a large enough effect in the signal ratio, not every such curve was filed as active; inconclusive means small, poorly fitted or top-dose-only effect, or a change in a side signal; inactive means no such curve, though single readings can be large or run the other way; the % refers to the signal ratio;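 further: cells stimulated with carbachol in lithium chloride buffer; plate controls were DMSO basal wells for no effect and reference inhibitor wells for full effect; higher means more IMPase inhibition seen as more IP1 and lower FRET ratio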
#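 Cellular IMPase inhibition is scored as a rise in cytosolic IP1, detected by competitive TR-FRET between d2-labelled IP1 and a europium anti-IP1 antibody. M1-expressing CHO cells were stimulated with carbachol for 30 min at 37C, with lithium (50 mM LiCl) present in the buffer.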
# ALDH1A1 inh = inhibitors of human aldehyde dehydrogenase 1A1; Potency, µM (top dose mostly 75.3 µM), inactives show top-dose activity, negative = inhibition, most hits filed as inhibitors; Purified ALDH1A1, NADH fluorescence, propionaldehyde substrate; actives 7.3% (n = 220,000); AID 1030; P00352;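 further: potency means the concentration at half of the fitted maximal effect; plate controls were no enzyme wells and a reference inhibitor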
# Target sequence (P00352 whole entry, looked up): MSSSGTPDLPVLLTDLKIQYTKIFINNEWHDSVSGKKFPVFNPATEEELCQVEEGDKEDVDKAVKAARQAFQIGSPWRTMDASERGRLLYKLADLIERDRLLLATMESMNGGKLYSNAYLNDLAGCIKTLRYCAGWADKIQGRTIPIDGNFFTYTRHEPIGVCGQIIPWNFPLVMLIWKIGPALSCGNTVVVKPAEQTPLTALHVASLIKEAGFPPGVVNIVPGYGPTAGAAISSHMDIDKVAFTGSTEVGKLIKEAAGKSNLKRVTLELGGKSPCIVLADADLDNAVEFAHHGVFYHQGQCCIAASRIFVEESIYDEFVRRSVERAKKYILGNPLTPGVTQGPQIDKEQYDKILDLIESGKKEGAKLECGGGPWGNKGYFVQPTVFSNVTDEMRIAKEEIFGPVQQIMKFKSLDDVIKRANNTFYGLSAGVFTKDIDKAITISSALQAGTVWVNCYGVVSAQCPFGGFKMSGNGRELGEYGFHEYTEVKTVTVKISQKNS
# HPGD inh = HPGD (human) dehydrogenase inhibition. actives 4.3% (n = 150,000). purified HPGD, NADH fluorescence kinetic, PGE2 substrate. Potency, µM, inactives show at the highest dose activity change, negative = inhibition, usual class: inhibitors; further: potency means the concentration at half of the fitted maximal effect
#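 NADH formation kinetics: reaction with 30 uM PGE2 and 1 mM NAD+ (final), 20 nM enzyme, Tris-HCl pH 8 with Tween 20, after 15 min compound preincubation at room temperature. Fluorescence change, last versus first of five reads.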
# * = called active by the depositor; ? = inconclusive; . = not tested or not shown; [ ] = remark or other dose. Unless noted, the call rests on the fitted dose curve; in most records, active means well fitted inhibition curve with a large enough effect (not every such curve was filed as active); inconclusive means small, poorly fitted or top-dose-only effect, or another doubt; inactive means no such curve, though single readings can be large or run the other way. Unless noted, on the % scale 0 is the no-effect control and ±100 the full control effect.
SMILES,IMPase cell inh,ALDH1A1 inh,HPGD inh
Cc1ccccc1OCc1nc2ccccc2c(=O)n1/N=C/c1cn[nH]c1-c1ccc(Br)cc1,.,3%,32µM*
O=C(NCC1CCCO1)c1cccc(F)c1 (centres undefined),-3,5%,22µM*
O=S1(=O)N=C(Nc2cccc(C(F)(F)F)c2)c2ccccc21,-7,.,.
C=C(C)CSc1ncc(-c2cccc(C(F)(F)F)c2)cn1,-3,?,-7%
CC(C)(C)NC(=O)[C@@H]1C[C@H]2CCCC[C@@H]2CN1C[C@H](O)[C@H](Cc1ccccc1)NC(=O)[C@@H](CC(N)=O)NC(=O)c1ccc2ccccc2n1,-2[20.6 µM],1%[20.9 µM],-6%
COC(=O)Cn1c(=O)cnc2ccccc21,-9,?,-21%
CS(=O)(=O)N(CC(=O)Nc1ccc(S(=O)(=O)N2CCOCC2)cc1)c1ccccc1Br,.,-5%,.
Cc1cc(C)c(NC(=O)C2CSCCS2)c(C)c1 (centres undefined),.,-4%,22µM*
CCCNC(=O)C1CCN(S(=O)(=O)c2cccs2)CC1,.,4%,.
Cc1ccc(S(=O)(=O)N2CCCCC2)cc1NC(=O)COc1ccccc1F,.,0%,.
COc1ccc(N2C(=O)CC(Sc3nnc(-c4ccccc4F)n3C)C2=O)cc1 (centres undefined),.,1.8µM*,.
N#Cc1cn(Cc2ccncc2)c(=O)[nH]c1=O,.,6%,.
C/C(=N\OCC(=O)Nc1ccccc1Br)c1cccs1,.,2%,.
O=S(=O)(NC1CCc2ccccc21)c1ccc(S(=O)(=O)N2CCCC2)cc1 (centres undefined),13,14µM*,-7%
CCOC(=O)c1c(C)nc2c(c1-c1ccc(Cl)cc1)C(=O)CC(C)(C)C2,-12,-6%,.
CN(C)CCN1C(=O)NC(C)(c2ccc([N+](=O)[O-])cc2)C1=O (centres undefined),.,-8%,.
COc1ccc(C(=O)CSc2nc(C(C)(C)C)nc3ccccc23)cc1,.,14µM*,.
Cc1ccc(S(=O)(=O)Nc2cccc3c2CCCC3)cc1,9,?,-11%
CC(C)C(N)C(=O)O (centres undefined),.,-7%,.
CC1(C)Cc2c(ccc3ccccc23)C(NNC(=O)c2cccnc2)=N1,9,4%,-13%
S=C(NCc1ccccc1)NCc1ccc(CNC(=S)NCc2ccccc2)cc1,.,-9%,-20%
CCC(C)NC(=O)C1c2ccccc2C(=O)N(c2ccc(OC)cc2)C1c1ccc(OC)cc1 (centres undefined),-6,?,-2%
CCCCCCNc1nc(-c2ccc(OC)cc2)c(CCC(=O)O)s1,-3,22µM*,?
CN1CCN(NC(=O)CSc2ccc(Cl)cc2Cl)CC1,.,5%,.
COC(=O)/C=C/c1oc2ccccc2c1C,.,6%,.
SMILES,IMPase cell inh,ALDH1A1 inh,HPGD inh
CC(/C=N/NC(=O)Cn1cnc2c1c(=O)n(C)c(=O)n2C)=C\c1ccco1,.,22µM*,.
COC(=O)c1ccc(C(NC(=O)OCc2ccccc2)/C(I)=C/[C@@H](C)C(=O)NCc2ccc(OC)c(O)c2)cc1 (some centres undefined),.,-7%,-6%
COc1cc(/C=N/NC(=O)c2ccccc2)ccc1O,.,-9%,.
Cn1c(C(=O)N2CCN(C(=O)c3ccco3)CC2)cc2c(=O)n(C)c3ccccc3c21,5,20µM*,-22%
CCOC(=O)CSCC(NC(=O)OC(C)(C)C)C(=O)OCC (centres undefined),0,4%,-5%
COc1cc(NS(=O)(=O)c2ccc(NC(=O)COc3ccc(Cl)cc3Cl)cc2)nc(OC)n1,6,.,.
CCCC1C2C(=O)N(c3ccccc3OCC)C(=O)C2ON1c1ccccc1 (centres undefined),-11,-3%,-10%
Cc1csc(NC(=O)CCSCCc2ccccn2)n1,0,15%,-8%
CC(C)(C)c1nnc2sc(SCCN3C(=O)c4ccccc4C3=O)nn2c1=O,11,-2%,-14%
O=C(c1cccc(Cl)c1)N1CCC(c2nc3ccccc3[nH]2)CC1,.,-6%,.
COc1ccc(NC(=O)C2C(c3ccccc3)C2(Cl)Cl)cc1 (centres undefined),.,1%,.
COc1ccc(NC(=O)COC(=O)c2ccc(S(=O)(=O)N(C)c3ccccc3OC)cc2)c(OC)c1,.,7.1µM*,.
CCOCCCNC(=O)C(c1ccc(C)cc1)N(Cc1cccs1)C(=O)c1ccccc1O (centres undefined),.,16µM*,.
CC(C)CN1C2CCCC1CC(NC(=S)NCc1ccco1)C2 (centres undefined),.,2%,.
C=CCN1C(=O)C(CC(=O)Nc2ccccc2)SC1=Nc1ccc(S(N)(=O)=O)cc1 (centres undefined),4,?,-15%
Cc1cc(C(=O)Nc2ccc(N3CCCC3)c(Cl)c2)ccc1[N+](=O)[O-],.,20µM*,-11%
O=C(COc1ccccc1Cl)NCc1ccncc1,-6,7%,2%
C[C@@H](O)[C@H]1C(=O)N2C(C(=O)O)=C(S[C@@H]3CN[C@H](C(=O)N(C)C)C3)[C@H](C)[C@H]12,1[20.6 µM],-11%[20.9 µM],-9%
COc1ccc(S(=O)(=O)NCC2CCCN(C(=O)c3ccco3)C2)cc1 (centres undefined),.,4µM*,.
Cc1cc(C(=O)NCC(=O)OCC(=O)NCCc2ccccc2)ccc1[N+](=O)[O-],.,-10%,.
COc1ccccc1CNC(=O)c1ccc(CNc2c(N3CCCC3)c(=O)c2=O)cc1,-5,3%,-29%
O=C(O)CSc1ccc(Oc2ccc(SCC(=O)O)cc2)cc1,.,13µM*,.
CCN(CC)c1nc(N)c2c(N)n(-c3ccccc3C)c(=S)c(C#N)c2c1C#N,-3,?,20µM*
CCOCCCNC(=O)C(c1ccc(OC)cc1)N(Cc1ccc2c(c1)OCO2)C(=O)c1ccccc1O (centres undefined),.,2µM*,.
O=C(CN1CCCCCC1)Nc1ccccc1,.,7.9µM*,.
SMILES,IMPase cell inh,ALDH1A1 inh,HPGD inh
CCCn1c(=S)[nH]c2ccccc2c1=O,.,2%,.
Cc1ccc(NC(=O)CNC2CCS(=O)(=O)C2)cc1C (centres undefined),.,16µM*,.
COC(=O)c1sc2ccccc2c1N,-10,?,?
COc1ccccc1C(=O)NNC(=S)Nc1ccccc1,.,0%,.
CCn1c(N)c(C(=O)Nc2ccccc2C(=O)OC)sc1=S,-7,28µM*,25µM*
Cc1ccc(S(=O)(=O)N2CCCCC2)c(C)c1NS(C)(=O)=O,.,0%,.
S=c1[nH]nc(-c2ccccc2Cl)n1CC1CCCO1 (centres undefined),-4,14µM*,-27%
CCNc1nc(NC(C)C)nc(N(n2cnnc2)S(=O)(=O)c2ccc(C)cc2)n1,.,2.2µM*,-7%
Cc1ccc(-c2nnc(Nc3ccc(O)cc3)c3ccccc23)cc1S(=O)(=O)NCc1nc2ccccc2[nH]1,5,.,.
CC(C)N(C(=O)CSc1nc2ccccc2n1Cc1ccc(F)cc1)C(C)C,20,25µM*,-12%
Cc1ccc(CSc2nc3ccncc3n2CC(=O)Nc2cc(C)cc(C)c2)cc1,.,-12%,-13%
COc1ccc(OCCSc2nnc(Cc3cccc4ccccc34)n2N)cc1,.,?,22µM*
Nc1nonc1-c1noc(CCCCCN2C(=O)c3ccccc3C2=O)n1,9,?,-18%
O=C(NCc1ccccc1)c1sc(=S)n2c1[nH]c(=O)c1ccccc12,-25,?,?
